Results from PubChem BioAssay AID1159580 (chemical genetic matrix, 2015).
The campaign covered roughly 5,500 compounds. About 2,000 (36%) were called active. Roughly 18% stayed inconclusive and do not appear here. No stated cut-off is given here; in the data, active means normalized growth mostly below about 0.91 (no sharp cut-off); inconclusive means no clear call, values can overlap the other calls; inactive means mostly above about 0.92. Some of the results follow.

Assay: chemical genetic growth profiling, strain panel (AID 1159580);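 further: tested at 20 µM; growth read once vehicle control cultures reached saturation at 30 °C; 1 = growth at the plate median or of vehicle wells; lower values mean less growth of the strain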
Details: growth OD
[1] = S. cerevisiae deletion strains, locus YAL013W, strain DEP1, hits give low values
[2] = S. cerevisiae deletion strains, locus YBR229C, strain ROT2, hits give low values
[3] = S. cerevisiae deletion strains, locus YCL061C, strain MRC1, hits give low values
[4] = S. cerevisiae deletion strains, locus YDL101C, strain DUN1, hits give low values
[5] = S. cerevisiae deletion strains, locus YDR150W, strain NUM1, hits give low values
[6] = S. cerevisiae deletion strains, locus YEL061C, strain CIN8, hits give low values
[7] = S. cerevisiae deletion strains, locus YGR078C, strain PAC10, hits give low values
[8] = S. cerevisiae deletion strains, locus YHR030C, strain SLT2, hits give low values
[9] = S. cerevisiae deletion strains, locus YHR087W, strain rtc3, hits give low values
[10] = S. cerevisiae deletion strains, locus YJL187C, strain SWE1, hits give low values
[11] = S. cerevisiae deletion strains, locus YJR043C, strain POL32, hits give low values
[12] = S. cerevisiae deletion strains, locus YJR075W, strain HOC1, hits give low values
[13] = S. cerevisiae deletion strains, locus YKL190W, strain CNB1, hits give low values
[14] = S. cerevisiae deletion strains, locus YLR039C, strain RIC1, hits give low values
[15] = S. cerevisiae deletion strains, locus YLR058C, strain SHM2 (second series), hits give low values
[16] = S. cerevisiae deletion strains, locus YLR085C, strain ARP6, hits give low values
[17] = S. cerevisiae deletion strains, locus YLR262C, strain YPT6, hits give low values
[18] = S. cerevisiae deletion strains, locus YML094W, strain GIM5, hits give low values
[19] = S. cerevisiae deletion strains, locus YMR219W, strain ESC1, hits give low values
[20] = S. cerevisiae deletion strains, locus YMR263W, strain SAP30, hits give low values
[21] = S. cerevisiae deletion strains, locus YMR307W, strain GAS1, hits give low values
[22] = S. cerevisiae deletion strains, locus YNL153C, strain GIM3, hits give low values
[23] = S. cerevisiae deletion strains, locus YNL298W, strain CLA4 (second series), hits give low values
[24] = S. cerevisiae deletion strains, locus YNL322C, strain KRE1, hits give low values
[25] = S. cerevisiae deletion strains, locus YNR030W, strain Alg12, hits give low values
[26] = S. cerevisiae deletion strains, locus YOL006C, strain TOP1, hits give low values
[27] = S. cerevisiae deletion strains, locus YPL055C, strain LGE1, hits give low values
[28] = S. cerevisiae deletion strains, locus YPL241C, strain CIN2, hits give low values
[29] = S. cerevisiae deletion strains, locus YPR135W, strain CTF4, hits give low values
[30] = S. cerevisiae deletion strains, locus YDL134C, strain PPH21, hits give low values
[31] = S. cerevisiae deletion strains, locus YGR229C, strain SMI1, hits give low values

Measured: normalized growth

O=C1OC2COC(=O)C2C=C1NC(=O)c1ccc(Cl)cc1 (stereo not given)
inactive: [5] 0.939 | [16] 0.836 | [20] 0.921 | [21] 0.786 | [24] 0.967 | [25] 0.978 | [27] 0.942 | [28] 0.975
active: [1] 0.914 | [2] 0.372 | [3] 0.125 | [4] 0.154 | [6] 0.882 | [7] 0.438 | [8] 0.38 | [9] 0.225 | [10] 0.381 | [11] 0.793 | [12] 0.0733 | [13] 0.913 | [14] 0.422 | [15] 0.506 | [17] 0.436 | [18] 0.82 | [19] 0.143 | [22] 0.329 | [23] 0.698 | [26] 0.72 | [29] 0.627

Clc1cc(Cl)cc(-n2cccc2)c1
inactive: [1] 1.02 | [2] 0.995 | [3] 1.03 | [4] 1.01 | [30] 0.969 | [5] 1.04 | [6] 0.963 | [7] 1 | [31] 0.98 | [8] 0.975 | [9] 0.989 | [10] 1 | [11] 1.02 | [12] 0.981 | [13] 0.988 | [14] 1.04 | [15] 0.994 | [16] 0.949 | [17] 1.05 | [18] 0.991 | [19] 0.997 | [20] 1.01 | [22] 1.01 | [23] 0.951 | [24] 1 | [25] 0.98 | [26] 0.977 | [27] 0.981 | [28] 0.987 | [29] 0.917

CCCc1cc(Br)c(-n2cccc2)c(Br)c1
inactive: [1] 0.998 | [2] 0.993 | [4] 1.01 | [5] 1.01 | [6] 1.02 | [7] 0.997 | [8] 1.08 | [9] 0.994 | [10] 0.992 | [11] 1.02 | [12] 0.994 | [14] 1.09 | [15] 0.998 | [16] 1.08 | [17] 1.05 | [18] 1.01 | [19] 0.994 | [20] 0.938 | [22] 1.01 | [23] 1.06 | [24] 0.997 | [25] 1.01 | [26] 1.04 | [27] 1.13 | [28] 1.02 | [29] 1.05 | S. cerevisiae strains, strain wild type, hits give low values 1.03

Clc1cc(Cl)c(Cl)c(-n2cccc2)c1Cl
active: [1] 0.855 | [2] 0.914 | [4] 0.893 | [30] 0.826 | [6] 0.763 | [7] 0.813 | [31] 0.752 | [8] 0.178 | [9] 0.8 | [11] 0.887 | [12] 0.707 | [13] 0.622 | [14] 0.304 | [16] 0.41 | [17] 0.216 | [18] 0.691 | [23] 0.641 | [25] 0.631 | [26] 0.395 | [27] 0.785 | [28] 0.701 | [29] 0.543
inactive: [5] 0.863 | [15] 0.938 | [19] 0.952 | [20] 0.916 | [22] 0.933 | [24] 0.956

O=C(O)/C=C/c1cnc[nH]1
inactive: S. cerevisiae deletion strains, locus YAL040C, strain CLN3, hits give low values 1.01 | S. cerevisiae deletion strains, locus YCL061C, strain MRC1 (second series), hits give low values 1.01 | [5] 1.02 | S. cerevisiae deletion strains, locus YDR363W, strain ESC2, hits give low values 1.03 | S. cerevisiae deletion strains, locus YER002W, strain NOP16, hits give low values 1 | [12] 1.02 | [20] 1.01 | [21] 1.01 | S. cerevisiae deletion strains, locus YNL128W, strain TEP1, hits give low values 1.01 | [22] 1.03 | S. cerevisiae deletion strains, locus YNL175C, strain NOP13, hits give low values 0.997 | S. cerevisiae deletion strains, locus YNL197C, strain WHI3, hits give low values 0.994 | S. cerevisiae deletion strains, locus YNL224C, strain SQS1, hits give low values 0.984 | [24] 1.03 | S. cerevisiae deletion strains, locus YOR083W, strain WHI5 (second series), hits give low values 1.01 | [28] 1.01
